The record followed here is PubChem BioAssay (EPA / NIEHS).

Molecules are shown by their SMILES. Values joined by “and” are separate entries in the source; they are usually repeats but may differ in a detail not shown here. Identical values can stand only once. Records with an inconclusive call do not appear. Active and inactive are the calls of the source. The calls were made as follows, unless noted: active = hit-call score of the fitted dose curve at least 0.9, where 1 is the maximum; inactive = score below 0.9.

Assay [1] in a line: BSK_SAg_PBMCCytotoxicity: PBMC Cytotoxicity Assessment in the BioMAP Diversity Plus: SAg Assay (AID 2283093).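 Also: fitted both ways against DMSO so a hit may be loss or gain of signal.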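 As to AC50: PBMC superantigen activated with SEB plus TSST-1 one hour after compound addition.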 The following applies: primary human HUVEC with PBMC. An outline of the steps: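 PBMC viability by Alamar Blue reduction, fluorescence read at 546/580 nm after 6 h dye exposure. Cells were dosed 1 h before SEB plus TSST-1 activation (20 ng/mL final each), then held 90 h; endothelial/PBMC human co-culture.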

Read-out in assay [2]: Interleukin-8 (IL8), CXCL8 (gene 3576)
Put plainly: BSK_SAg_IL8: BioMAP Diversity Plus: SAg Assay for Interleukin-8 (IL8) Biomarker Activity (AID 2283094). The following applies: primary human HUVEC with PBMC; actives raise or lower the signal. An outline of the steps:
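Primary human endothelial cells with PBMC, exposed 24 h; IL-8 determined by ELISA, analysed bidirectionally relative to DMSO.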

The nature of assay [3]: BSK_SAg_Proliferation: Cell Proliferation Assessment in the BioMAP Diversity Plus: SAg Assay (AID 2283095).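 Also: relative cell number as total protein by SRB absorbance in sub-confluent culture.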 The following applies: primary human HUVEC with PBMC. The procedure, abridged: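 A human primary co-culture of umbilical vein endothelium and blood mononuclear cells receives compound; relative cell number is quantified at 96 h by SRB staining and 560 nm absorbance, with DMSO-referenced bidirectional curve fitting.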

Assay [4] in a line: BSK_SAg_SRB: Viability Assessment in the BioMAP Diversity Plus: SAg Assay (AID 2283096).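 Also: cells read one day after compound addition; hits may be either gain or loss of signal compared with DMSO.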 The following applies: primary human HUVEC with PBMC. An outline of the steps:
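Compounds were added to a human vascular co-culture of umbilical vein endothelium and PBMC. After 24 h, parallel cultures were fixed with 10% TCA, stained with 0.1% sulforhodamine B and read at 560 nm. Gain or loss of signal was fitted relative to DMSO.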

For assay [5], the target named is rat CYP2A2, Cyp2a2 (gene 24895) (UniProt P15149). Nature of the assay: NVS_ADME_rCYP2A2: NovaScreen (NVS) CYP450-related Enzyme Activity (ADME) Assay for rat CYP2A2 (AID 2283116; active = hit-call score of the fitted dose curve at least 0.9, where 1 is the maximum). The procedure, abridged: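 Compounds first tested in duplicate at 10 uM, then in singleton concentration series up to 20 uM when over threshold. Activity of the recombinant enzyme read by fluorescence at 0.2 h, normalised to acetonitrile vehicle.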
rat CYP2A2, Cyp2a2 (gene 24895), sequence (P15149 whole entry, looked up): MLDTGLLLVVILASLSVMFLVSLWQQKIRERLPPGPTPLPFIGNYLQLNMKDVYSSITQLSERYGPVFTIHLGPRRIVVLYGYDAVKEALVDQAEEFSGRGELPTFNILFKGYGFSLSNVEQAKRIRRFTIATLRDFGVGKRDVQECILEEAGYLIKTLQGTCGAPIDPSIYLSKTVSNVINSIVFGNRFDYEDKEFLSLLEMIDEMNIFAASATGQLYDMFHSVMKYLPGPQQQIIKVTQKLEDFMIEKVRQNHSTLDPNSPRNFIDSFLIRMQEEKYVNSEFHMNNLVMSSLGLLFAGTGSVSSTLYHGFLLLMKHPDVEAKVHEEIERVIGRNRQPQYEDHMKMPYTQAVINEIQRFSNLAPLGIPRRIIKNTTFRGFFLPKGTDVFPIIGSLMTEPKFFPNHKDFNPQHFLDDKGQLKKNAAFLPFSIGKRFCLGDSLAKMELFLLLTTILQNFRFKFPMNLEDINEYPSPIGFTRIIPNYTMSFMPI

The subject of the next assay is rat CYP3A1, gene 25642. Nature of the assay: NVS_ADME_rCYP3A1: NovaScreen (NVS) CYP450-related Enzyme Activity (ADME) Assay for rat CYP3A1 (AID 2283126; active = hit-call score of the fitted dose curve at least 0.9, where 1 is the maximum). The procedure, abridged:
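Compounds went first at 10 uM duplicate, then to series with 20 uM maximum. Fluorescence from substrate turnover by the recombinant enzyme was measured 0.5 h post-dosing, inhibition scored against acetonitrile vehicle.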

Assay [6] has as its target rat CYP3A2, Cyp3a2 (gene 266682) (UniProt P05183). Nature of the assay: NVS_ADME_rCYP3A2: NovaScreen (NVS) CYP450-related Enzyme Activity (ADME) Assay for rat CYP3A2 (AID 2283128; active = hit-call score of the fitted dose curve at least 0.9, where 1 is the maximum). The procedure, abridged: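 Fluorescence readout of extracted rat CYP3A2 activity 0.5 h post-dose, acetonitrile as negative control. Single-point testing in duplicate at 10 uM, followed by concentration series to a 20 uM maximum for actives.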

Assay [7] concerns the target human CYP2A6, CYP2A6 (gene 1548) (UniProt P11509). Put plainly: NVS_ADME_hCYP2A6: NovaScreen (NVS) CYP450-related Enzyme Activity (ADME) Assay for human CYP2A6 (AID 2283099; active = hit-call score of the fitted dose curve at least 0.9, where 1 is the maximum). The procedure, abridged:
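Loss of fluorescence signal relative to acetonitrile vehicle reported CYP2A6 inhibition in a cell-free system using insect-cell-derived enzyme. Readings were taken at 0.5 h; top concentration in follow-up dose series was 20 uM.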

For assay [8], the target named is human CYP2D6, CYP2D6 (gene 1565) (UniProt P10635). Put plainly: NVS_ADME_hCYP2D6: NovaScreen (NVS) CYP450-related Enzyme Activity (ADME) Assay for human CYP2D6 (AID 2283107; active = hit-call score of the fitted dose curve at least 0.9, where 1 is the maximum). An outline of the steps: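 Biochemical fluorescence assay, insect-cell-derived enzyme. Read at 1 h; inhibition taken from loss of signal against acetonitrile. Screened at 10 uM in duplicate, with concentration series for actives.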
human CYP2D6, CYP2D6 (gene 1565), sequence (P10635 whole entry, looked up): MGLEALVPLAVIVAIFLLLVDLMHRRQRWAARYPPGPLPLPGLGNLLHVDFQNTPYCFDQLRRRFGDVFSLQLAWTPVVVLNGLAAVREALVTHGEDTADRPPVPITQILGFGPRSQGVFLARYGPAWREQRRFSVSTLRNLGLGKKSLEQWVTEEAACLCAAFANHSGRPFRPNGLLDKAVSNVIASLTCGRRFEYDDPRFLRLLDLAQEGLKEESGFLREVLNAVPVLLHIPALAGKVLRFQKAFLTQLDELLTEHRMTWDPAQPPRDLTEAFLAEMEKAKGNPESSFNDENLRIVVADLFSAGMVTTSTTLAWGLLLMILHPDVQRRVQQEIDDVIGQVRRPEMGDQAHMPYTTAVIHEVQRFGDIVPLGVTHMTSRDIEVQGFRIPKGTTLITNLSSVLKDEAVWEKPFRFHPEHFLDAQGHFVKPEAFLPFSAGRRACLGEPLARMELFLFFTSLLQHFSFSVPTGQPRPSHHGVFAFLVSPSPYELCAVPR

For assay [9], the target named is human CYP2C9, CYP2C9 (gene 1559) (UniProt P11712). Put plainly: NVS_ADME_hCYP2C9: NovaScreen (NVS) CYP450-related Enzyme Activity (ADME) Assay for human CYP2C9 (AID 2283108; active = hit-call score of the fitted dose curve at least 0.9, where 1 is the maximum). An outline of the steps:
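Recombinant human CYP2C9 expressed in SF9 cells, fluorogenic substrate, fluorescence read 0.75 h after dosing. Chemicals first run in duplicate at 10 uM, with actives followed in concentration series; loss of signal versus acetonitrile baseline.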

Assay [10] has as its target Cytochrome P450 3A4 (Homo sapiens) (UniProt P08684). Put plainly: NVS_ADME_hCYP3A4: NovaScreen (NVS) CYP450-related Enzyme Activity (ADME) Assay for human CYP3A4 (AID 2283110; active = hit-call score of the fitted dose curve at least 0.9, where 1 is the maximum). The procedure, abridged: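 Recombinant CYP3A4 from insect cells, fluorescence enzyme read-out, 0.33 h after chemical addition. Acetonitrile = negative control/baseline. Primary HTS: 10 uM in duplicate; actives re-tested in concentration series.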

In assay [11] the target is human Caspase 5 (CASP5), CASP5 (gene 838) (UniProt P51878). Nature of the assay: NVS_ENZ_hCASP5: NovaScreen (NVS) Enzymatic Assay for human Caspase 5 (CASP5) (AID 2283137; active = hit-call score of the fitted dose curve at least 0.9, where 1 is the maximum). An outline of the steps:
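Caspase 5 enzyme activity, detected as fluorescence signal loss, is measured in a biochemical format using E. coli-expressed protein. Reading occurs 2 hours post-dosing. Screening runs at 25 uM, with confirmed actives titrated to 50 uM maximum.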

Assay [12] deals with human CYP1A1, CYP1A1 (gene 1543) (UniProt P04798). Nature of the assay: NVS_ADME_hCYP1A1: NovaScreen (NVS) CYP450-related Enzyme Activity (ADME) Assay for human CYP1A1 (AID 2283100; active = hit-call score of the fitted dose curve at least 0.9, where 1 is the maximum). An outline of the steps:
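Inhibition of recombinant CYP1A1 turnover was assessed fluorometrically in a biochemical format 1 h after compound exposure. Testing began at 10 uM in duplicate and progressed to concentration series reaching 20 uM, with on-plate positive and negative controls.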

The target in assay [13] is human CYP19A1, CYP19A1 (gene 1588) (UniProt P11511). Nature of the assay: NVS_ADME_hCYP19A1: NovaScreen (NVS) CYP450-related Enzyme Activity (ADME) Assay for human CYP19A1 (AID 2283098; active = hit-call score of the fitted dose curve at least 0.9, where 1 is the maximum). The procedure, abridged:
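Fluorescence intensity read-out; activity taken as signal loss relative to acetonitrile vehicle. Extracted enzyme, specific substrate, no cells, 0.5 h exposure. Duplicate single-point screen at 10 uM, then concentration–response follow-up for actives.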

human CYP2A6, CYP2A6 (gene 1548), sequence (P11509 whole entry, looked up): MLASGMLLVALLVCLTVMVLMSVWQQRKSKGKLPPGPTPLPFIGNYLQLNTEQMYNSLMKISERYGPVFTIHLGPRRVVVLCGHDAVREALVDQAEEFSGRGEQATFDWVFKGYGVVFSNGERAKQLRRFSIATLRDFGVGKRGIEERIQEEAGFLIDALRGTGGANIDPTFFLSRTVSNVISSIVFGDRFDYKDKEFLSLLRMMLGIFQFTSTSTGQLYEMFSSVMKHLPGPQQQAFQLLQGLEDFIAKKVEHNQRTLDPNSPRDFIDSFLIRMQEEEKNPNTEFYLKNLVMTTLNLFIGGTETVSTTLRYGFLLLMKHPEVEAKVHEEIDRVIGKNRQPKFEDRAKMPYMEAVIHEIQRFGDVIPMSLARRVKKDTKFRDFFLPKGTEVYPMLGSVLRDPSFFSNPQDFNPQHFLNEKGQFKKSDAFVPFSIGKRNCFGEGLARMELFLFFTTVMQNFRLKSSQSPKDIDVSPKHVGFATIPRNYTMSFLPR
Cytochrome P450 3A4 (Homo sapiens), sequence (P08684 whole entry, looked up): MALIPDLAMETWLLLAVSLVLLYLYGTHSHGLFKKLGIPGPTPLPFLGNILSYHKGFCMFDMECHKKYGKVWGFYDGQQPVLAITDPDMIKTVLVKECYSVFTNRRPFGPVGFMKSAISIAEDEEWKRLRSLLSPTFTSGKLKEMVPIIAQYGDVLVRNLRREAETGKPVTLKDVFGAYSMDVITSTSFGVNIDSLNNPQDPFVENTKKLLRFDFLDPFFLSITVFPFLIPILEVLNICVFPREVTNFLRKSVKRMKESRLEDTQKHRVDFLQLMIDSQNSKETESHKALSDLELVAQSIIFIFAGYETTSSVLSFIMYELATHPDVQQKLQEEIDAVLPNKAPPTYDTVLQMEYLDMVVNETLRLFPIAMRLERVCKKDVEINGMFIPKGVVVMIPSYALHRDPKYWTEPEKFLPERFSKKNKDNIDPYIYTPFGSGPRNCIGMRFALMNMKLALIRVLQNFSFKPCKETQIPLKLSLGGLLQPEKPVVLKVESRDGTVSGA
human CYP1A1, CYP1A1 (gene 1543), sequence (P04798 whole entry, looked up): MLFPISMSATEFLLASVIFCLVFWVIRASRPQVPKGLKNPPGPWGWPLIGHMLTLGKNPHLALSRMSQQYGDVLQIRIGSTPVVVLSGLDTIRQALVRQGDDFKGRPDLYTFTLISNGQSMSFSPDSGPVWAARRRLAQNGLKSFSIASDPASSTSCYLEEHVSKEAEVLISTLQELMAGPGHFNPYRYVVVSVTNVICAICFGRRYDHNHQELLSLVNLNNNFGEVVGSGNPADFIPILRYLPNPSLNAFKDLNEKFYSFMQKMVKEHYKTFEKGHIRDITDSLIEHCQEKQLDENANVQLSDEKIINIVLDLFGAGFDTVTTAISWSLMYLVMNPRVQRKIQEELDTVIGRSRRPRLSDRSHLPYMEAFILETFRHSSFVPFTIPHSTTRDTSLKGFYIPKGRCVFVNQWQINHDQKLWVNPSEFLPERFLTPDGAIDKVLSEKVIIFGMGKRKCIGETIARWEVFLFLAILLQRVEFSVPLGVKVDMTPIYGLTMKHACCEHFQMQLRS
human CYP2C9, CYP2C9 (gene 1559), sequence (P11712 whole entry, looked up): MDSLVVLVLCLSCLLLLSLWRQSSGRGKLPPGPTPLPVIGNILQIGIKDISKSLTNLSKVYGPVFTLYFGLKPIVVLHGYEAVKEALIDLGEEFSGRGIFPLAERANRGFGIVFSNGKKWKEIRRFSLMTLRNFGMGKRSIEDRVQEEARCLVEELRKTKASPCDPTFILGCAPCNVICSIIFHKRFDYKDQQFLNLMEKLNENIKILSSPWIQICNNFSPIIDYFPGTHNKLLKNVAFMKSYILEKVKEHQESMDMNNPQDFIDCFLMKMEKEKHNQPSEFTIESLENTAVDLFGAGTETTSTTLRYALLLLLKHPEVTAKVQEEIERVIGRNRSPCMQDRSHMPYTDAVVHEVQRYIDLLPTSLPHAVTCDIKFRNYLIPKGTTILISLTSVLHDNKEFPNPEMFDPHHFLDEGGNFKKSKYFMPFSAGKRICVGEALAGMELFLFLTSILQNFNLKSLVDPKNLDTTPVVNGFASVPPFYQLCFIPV
human Caspase 5 (CASP5), CASP5 (gene 838), sequence (P51878 whole entry, looked up): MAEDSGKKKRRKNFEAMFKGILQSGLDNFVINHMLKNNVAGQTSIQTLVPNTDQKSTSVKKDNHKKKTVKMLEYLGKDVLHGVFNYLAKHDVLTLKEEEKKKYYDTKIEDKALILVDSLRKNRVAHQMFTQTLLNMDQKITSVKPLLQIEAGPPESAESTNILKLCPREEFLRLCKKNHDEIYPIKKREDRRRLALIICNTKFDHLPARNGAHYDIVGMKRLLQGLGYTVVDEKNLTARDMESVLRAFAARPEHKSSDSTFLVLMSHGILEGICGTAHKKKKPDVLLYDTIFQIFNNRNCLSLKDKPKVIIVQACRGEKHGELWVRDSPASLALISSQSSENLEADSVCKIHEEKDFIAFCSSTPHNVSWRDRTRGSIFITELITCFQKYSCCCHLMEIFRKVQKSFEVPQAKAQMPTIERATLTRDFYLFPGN
human CYP19A1, CYP19A1 (gene 1588), sequence (P11511 whole entry, looked up): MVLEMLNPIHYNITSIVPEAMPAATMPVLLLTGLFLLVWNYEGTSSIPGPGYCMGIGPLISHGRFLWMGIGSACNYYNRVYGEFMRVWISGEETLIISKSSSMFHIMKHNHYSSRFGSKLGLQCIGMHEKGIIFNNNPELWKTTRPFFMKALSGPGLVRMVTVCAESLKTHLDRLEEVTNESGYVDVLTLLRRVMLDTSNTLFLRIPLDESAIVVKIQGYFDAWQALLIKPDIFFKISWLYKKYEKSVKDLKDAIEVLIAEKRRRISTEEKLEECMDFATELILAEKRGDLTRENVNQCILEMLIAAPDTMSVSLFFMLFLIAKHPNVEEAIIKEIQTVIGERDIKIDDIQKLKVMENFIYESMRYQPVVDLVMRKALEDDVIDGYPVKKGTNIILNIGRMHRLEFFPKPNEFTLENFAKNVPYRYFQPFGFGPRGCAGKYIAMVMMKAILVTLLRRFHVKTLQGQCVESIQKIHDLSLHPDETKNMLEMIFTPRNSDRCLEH
rat CYP3A2, Cyp3a2 (gene 266682), sequence (P05183 whole entry, looked up): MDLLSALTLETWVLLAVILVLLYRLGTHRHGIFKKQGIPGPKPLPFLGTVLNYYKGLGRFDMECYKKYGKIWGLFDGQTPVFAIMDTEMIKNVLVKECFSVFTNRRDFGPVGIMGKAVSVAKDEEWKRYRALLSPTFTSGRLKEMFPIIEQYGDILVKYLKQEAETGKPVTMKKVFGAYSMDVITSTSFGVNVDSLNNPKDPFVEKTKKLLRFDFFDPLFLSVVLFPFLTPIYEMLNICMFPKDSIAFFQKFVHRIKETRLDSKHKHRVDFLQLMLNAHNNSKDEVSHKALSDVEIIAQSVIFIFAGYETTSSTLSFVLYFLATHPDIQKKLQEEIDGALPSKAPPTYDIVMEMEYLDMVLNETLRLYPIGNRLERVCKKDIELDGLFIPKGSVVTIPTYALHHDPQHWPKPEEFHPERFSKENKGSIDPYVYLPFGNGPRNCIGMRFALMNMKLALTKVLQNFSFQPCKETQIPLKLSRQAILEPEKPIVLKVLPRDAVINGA

As for `CN(C)CCCN(C)CCCN(C)C`, the outcome in [1], in assay [2], in assay [3] and in assay [4] was inactive.
Usually AC50 stands for the midpoint of the concentration-response curve, whichever way the signal moves. Take `CC(=O)O[C@]1(C(C)=O)CC[C@H]2[C@@H]3C=C(Cl)C4=CC(=O)[C@@H]5C[C@@H]5[C@]4(C)[C@H]3CC[C@@]21C`: the outcome in [1], in assay [2] and in assay [3] was inactive. Moreover, the AC50 in [4] is 31.2 µM (active); in [5], 832 nM (active) and 2.03 µM (active) and 1.28 µM (active); with rat CYP3A1, gene 25642, 1.2 µM (active); in [6], 1.42 µM (active).
As for `Oc1ccc(O)cc1`, the results for the AC50 in assay [1] and in assay [3] were 12.8 µM (active) and 7.06 µM (active), respectively. Moreover, the outcome in assay [4] was inactive.
As for `CN(C)C(=O)NC1(c2ccccc2)CCN(CCC[C@]2(c3ccc(Cl)c(Cl)c3)CCCN(C(=O)c3ccccc3)C2)CC1`, the results for the AC50 in [1], in [3] and in assay [8] were 7.62 µM (active), 7.39 µM (active) and 1.25 µM (active), respectively. Further, the outcome in assay [2], in assay [4] and in assay [7] was inactive.
As to `NC(=Nc1ccccc1)Nc1ccccc1`, the outcome in assay [1], in assay [3] and in assay [4] was inactive. Also, the concentration at half-maximal activity (AC50) in [8] is 0.984 µM (active).
Turning to `CCCC[C@H]1CN(CC2CCOCC2)C(=O)OC12CCN(C1(C)CCN(C(=O)c3c(C)ncnc3C)CC1)CC2`, the result in [1], in assay [3] and in assay [4] was inactive.
Consider `OCC(O)CO`, for which the result in assay [1], in assay [3] and in [4] was inactive.
As for `C=CCc1ccc(OC)c(OC)c1`, the outcome in assay [1], in assay [2], in assay [3], in assay [4] and in assay [7] was inactive.
With `CCc1cc(C2=C(C(=O)O)N(c3ccccc3C(F)(F)F)S(=O)(=O)c3ccccc32)cc2c1OCO2`, the result in assay [1], in assay [4], in assay [9] and in assay [11] was inactive. In addition, the figures for the AC50 in [3] and in assay [10] were 15.3 µM (active) and 4.98 µM (active), respectively.
For the compound `C#CC(O)C(CC)CCCC` (configuration not stated), the result in assay [1], in [2], in assay [3] and in assay [4] was inactive.
Consider `CC(=O)S[C@H](C(=O)N[C@H]1Cc2ccccc2[C@H]2CCC[C@@H](C(=O)O)N2C1=O)C(C)C`, for which the result in assay [1] and in assay [4] was inactive. Besides, the AC50 in assay [3] was 7.81 µM (active).
For `CC(C)(O)c1ccc(CNC(=O)c2cccnc2Oc2ccc(F)cc2)cc1`, the result in assay [1], in assay [3], in assay [4] and in assay [12] was inactive.
Regarding `CN(C)C(=O)NC1(c2ccccc2)CCN(CC[C@@]2(c3ccc(F)c(F)c3)CN(C(=O)c3ccccc3)CCO2)CC1`, the result in [1] and in assay [4] was inactive. Besides, the AC50 in [3] is 26.1 µM (active); in [10], 5.63 µM (active).
For `CC1(C)C(=O)NC(=O)N1CO`, the outcome in assay [1], in [3], in assay [4], in [7] and in assay [10] was inactive.
Take `O=C(N[C@@H](c1ccccc1)[C@@H]1CCCCN1)c1cccc(C(F)(F)F)c1Cl`: the AC50 in assay [1] was 20 µM (active); in assay [3] it was 14.4 µM (active); in assay [4], 26.5 µM (active); in assay [8], 1.06 µM (active); in assay [9], 3.27 µM (active). The result in assay [13] and in assay [10] was inactive.
On to `CN(C)CCCN1c2ccccc2Sc2ccc(Cl)cc21`, for which the AC50 in assay [1] is 16.4 µM (active); in assay [4], 28.3 µM (active). Further, the compound was classed as inactive in assay [12].
As for `Cc1occc(=O)c1O`, the result in assay [1], in assay [3] and in [4] was inactive.
In the case of `O=[Si]=O`, the result in [1], in assay [3] and in assay [4] was inactive.
